Out of some 290,000 compounds screened, about 3,000 (1%) were called active. No stated cut-off is given here; in the data, active means inhibition mostly above about 36% (no sharp cut-off); inactive means mostly below about 34%. The entries come from a sample that favours actives as a whole.
Experiment: NOD1 signaling inhibitors, primary screen, cell-based, luminescence, uHTS (AID 1578);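 further: HEK-293T reporter cells stimulated with the NOD1 agonist gamma-tri-DAP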
Details: NOD1-driven NF-kB luciferase reporter cells, at 4 µM, active compounds read high

Structure (SMILES) | inhibition
O=C(Nc1ccc([N+](=O)[O-])cc1)C(=O)Nc1cccc(C(=O)O)c1 | 79.5% (active)
Cc1nc(=S)c2c([nH]1)-c1ccccc1CC21CCCCC1 | 104% (active)
CC(=O)c1c2c3c(c(Br)ccc3n(C)c1=O)C(=O)c1ccccc1-2 | -3.8% (inactive)
CCOC(=O)Cn1nc(-c2ccccc2)c2ccccc2c1=O | -6.3% (inactive)
Cc1ccc(S(=O)(=O)NCCNC(=O)c2ccccc2)cc1 | -16.6% (inactive)
CCOc1cc(C2/C(=C(/O)c3ccc(OC)cc3)C(=O)C(=O)N2CC2CCCO2)ccc1O (stereo unspecified) | -1.7% (inactive)
CCCNC(=S)N1CCC(C(=O)c2ccc(F)cc2)CC1 | -20.1% (inactive)
COC(=O)C1(C)NC(c2ccccc2C)C2C(=O)N(c3ccc(F)cc3)C(=O)C21 (stereo unspecified) | -24.2% (inactive)
CC(=O)Oc1ccc2nc(/C=C/c3ccccc3)oc(=O)c2c1 | -9.3% (inactive)
COc1ccc(N(C(=O)Cn2nnc(-c3ccc(F)cc3)n2)C(C)C(=O)NC2CCCC2)cc1 (stereo unspecified) | -22.6% (inactive)
O=C(/C=C/Nc1ccccc1Br)c1ccccn1 | 84.5% (active)
COc1cccc(-n2c(SCC#N)nnc2-c2cnccn2)c1 | 5.2% (inactive)
COc1ccc(-n2c(C)cc(/C=C3\SC(=S)NC3=O)c2C)cc1 | -70.7% (inactive)
CC1CCCC(C)N1C(=O)c1cc(-c2cccs2)on1 (stereo unspecified) | -28.6% (inactive)
Cn1nc(-c2ccccc2)c2cc(C(=O)O)sc21 | -19.4% (inactive)
CCOC(=O)C1=C(CSc2nc3ccccc3s2)NC(=O)NC1c1ccc(OC)cc1 (stereo unspecified) | 67.5% (active)
COC(=O)c1ccccc1NC(=O)CN1CCN(Cc2ccccc2)CC1 | 1.4% (inactive)
CN(C)CCNC(=O)/C(=C/c1ccc(-c2cccc([N+](=O)[O-])c2)o1)NC(=O)c1ccccc1 | 4.2% (inactive)
CCn1nc(C)c(Br)c1Nc1ccc(Br)cc1 | 7.5% (inactive)
O=C(Oc1ccc2c(-c3ccccc3)cc(=O)oc2c1)C1CCCCC1 | 13.8% (inactive)
Cc1ccc(S(=O)(=O)c2nnn3c2nc(N2CCCCC2)c2ccccc23)cc1 | -42.5% (inactive)
COc1ccc(-n2cc(CNC3CCOCC3)c(-c3cccc(F)c3)n2)cc1 | 21.8% (inactive)
CC(C)c1cc(NC(=O)CSc2nnc(-c3ccccc3F)n2C)on1 | 18.2% (inactive)
CCCCn1c(SCC(=O)Nc2nnc(C)s2)nc2c1c(=O)n(C)c(=O)n2C | 6.2% (inactive)

Structure (SMILES) | inhibition
O=C(CN1CCN(S(=O)(=O)N2CCCCCC2)CC1)Nc1ccc(Br)cc1 | -32.9% (inactive)
Cc1ccccc1C(=O)N1CCC(C(N)=O)CC1 | 24.1% (inactive)
COC(=O)c1cn(CCOc2ccccc2)c2ccccc12 | -11.9% (inactive)
CCOc1ccc(OCc2ccc(C(=O)N/N=C(\C)c3ccccn3)cc2)cc1 | 91.6% (active)
Cn1cnc2cc(NC(=O)COc3ccccc3)ccc21 | -63.1% (inactive)
CCCCNC(=O)NCc1cnn(C)c1C | -24.6% (inactive)
COc1ccc(CCCC(=O)N/N=C/c2ccccc2OC)cc1 | -14.1% (inactive)
Cc1ccccc1NS(=O)(=O)c1ccc(OCC(=O)NCc2ccco2)cc1 | -20.7% (inactive)
CN1/C(=C/c2cccc[n+]2C)Sc2ccccc21 | -2.3% (inactive)
COC(=O)c1c(N2C(=O)Nc3ccccc3N2O)sc(C)c1C | -21.8% (inactive)
Cc1ccc(-n2c(-c3ccccc3)c[n+]3c2CCC3)cc1 | 9.5% (inactive)
O=C(NCc1cccs1)c1cnc2ccccn2c1=O | -8.1% (inactive)
CCCc1nnc(NC(=O)C23CC4CC(CC(C4)C2)C3)s1 | 0.1% (inactive)
COc1ccc(C(=O)Nc2c(N)nc(SCC(=O)N3CCCCCC3)[nH]c2=O)cc1OC | -4.3% (inactive)
O=Cc1cc(CCC(=O)O)ccc1O | 63% (active)
CCN1C=C(Cc2ccc(F)cc2)C2=C(C1)C(c1ccc(F)cc1)C(C#N)=C(N)O2 (stereo unspecified) | 21.1% (inactive)
Cc1ccc(NC(=O)CN(C)C(=O)Cc2c(Cl)cccc2Cl)cc1 | -9.1% (inactive)
CCOc1ccc(NC(=O)CCNS(=O)(=O)c2ccc3c(c2)oc(=O)n3C)cc1 | -14.8% (inactive)
O=C(CSC(=S)N1CCCCC1)Nc1nc(-c2ccccc2)c(-c2ccccc2)o1 | 9.9% (inactive)
O=Cc1c(C(=O)O)n(CC(=O)O)c2ccccc12 | -37% (inactive)
OC(COC(c1ccc(Cl)cc1)c1ccc(Cl)cc1)CN1CCCC1 (stereo unspecified) | -28.8% (inactive)
O=C(N/N=C/c1cccc(F)c1)c1ccc(Cl)cc1 | -50.5% (inactive)
Cc1cc(OCCCCn2ccnc2)cc(C)c1Cl | -18.7% (inactive)
O=C(CCCCCN1C(=O)CCC1=O)NCc1ccccc1 | -1.8% (inactive)

Structure (SMILES) | inhibition
O=[N+]([O-])c1ccc(Nc2ccc(F)cc2)cc1 | -11.9% (inactive)
O=CNCc1nc2ccccc2n1CCCc1ccccc1 | -1.8% (inactive)
NC(=NCCCCCCN=C(N)/N=C(\N)Nc1ccc(Cl)cc1)/N=C(\N)Nc1ccc(Cl)cc1 | 46.6% (active)
Clc1ccc(CN2CCc3c([nH]c4ccccc34)C2)cc1Cl | -1.2% (inactive)
COc1ccc(CC(=O)Nc2cccnc2)cc1 | -8.6% (inactive)
Cc1c(O)c2cccnc2[nH]c1=O | -21.9% (inactive)
O=C(/C=C/c1ccc(OCc2ccccc2)c(OCc2ccccc2)c1)c1cccnc1 | 87.9% (active)
CC(O)CNc1ncnc2cc(-c3ccc(F)cc3)sc12 (stereo unspecified) | -11.1% (inactive)
CCOC(=O)N1CCN(S(=O)(=O)N2CCCC(C(=O)NCCc3ccccc3)C2)CC1 (stereo unspecified) | -26.5% (inactive)
CCCc1cc(NCCCO)n2c(nc3ccccc32)c1C#N | -0.5% (inactive)
COc1cccc(NC(=O)Nc2nc(SC(C)(C)C)ns2)c1 | 40.2% (inactive)
O=C(COC(=O)CSCC(=O)N1CCCCC1)Nc1ccc(Cl)cc1 | 0% (inactive)
Cc1ccc(C(=O)COC(=O)c2cc(Cl)nc3ccccc23)cc1C | -37.6% (inactive)
CCCn1c(=O)c(C(=O)Nc2cnccn2)c(O)c2ccccc21 | -22.7% (inactive)
C=CCNc1nc(C(=O)OCC(=O)c2ccc(C)c([N+](=O)[O-])c2)cs1 | -31.1% (inactive)
COc1ccc(CCn2ccc(O)c(Cc3ccc(Cl)cc3Cl)c2=O)cc1OC | -2.8% (inactive)
O=C(N/N=C/c1c(O)n(Cc2ccccc2)c(=O)c2ccccc12)c1cccnc1 | -5.8% (inactive)
Cc1nnc(NC(=O)CN2CCN(Cc3c(Cl)cccc3Cl)CC2)s1 | 2.8% (inactive)
Cc1ccc(-n2c(-c3ccccc3)c[n+]3c2CCc2ccccc2-3)c(C)c1 | 66% (active)
COc1cc(NC(=S)NCCCN2CCOCC2)c(OC)cc1NC(=O)c1ccco1 | -24.2% (inactive)
O=C(Nc1cccnc1)OC1CCCC1 | -40.3% (inactive)
CCOC(=O)N/N=C/c1cn(CCCOc2ccccc2)c2ccccc12 | 79.6% (active)
COc1ccc(N(CC(=O)Nc2ccc3c(c2)OCCO3)S(C)(=O)=O)c(OC)c1 | -7.6% (inactive)
CCCc1nc2ccccc2c(C(=O)OCC(=O)Nc2cccc(S(=O)(=O)N3CCOCC3)c2)c1CC | 25.8% (inactive)

Structure (SMILES) | inhibition
Cc1cc(/C=C2\SC(=S)NC2=O)c(C)n1-c1cccc(O)c1 | -11.9% (inactive)
CCOc1ccc(-c2c(=O)n(OCC)c3ccccc3[n+]2[O-])cc1 | 3.2% (inactive)
O=C(Nc1ccc(-c2nc3ccccc3o2)cc1)c1cccnc1 | -1.6% (inactive)
Cc1cccc(N2CCN(C(=O)CCCn3c(=S)[nH]c4cc5c(cc4c3=O)OCO5)CC2)c1C | 2.8% (inactive)
CC(C)(C)NC(=O)CSc1nc2[nH]ncc2c(=O)[nH]1 | -22.7% (inactive)
O=C(Nc1nnc(S(=O)(=O)N2CCCCC2)s1)c1ccc(Cl)cc1 | 37.5% (inactive)
Cc1cc(/C=C2/C(=O)NN(c3ccccc3)C2=O)c(C)n1-c1cccc(O)c1 | -15.4% (inactive)
COc1ccc(CNC(=O)C2(CC(=O)NC(C)(C)C)CCCC2)cc1 | 4.9% (inactive)
COc1cc(/C=C/C(=O)N2CCOCC2)ccc1OCc1ccccc1 | -102% (inactive)
Nn1cnnc1N/N=C/c1ccc(Cl)cc1Cl | -3.2% (inactive)
O=C(N/N=C/c1ccccc1)c1ccc(-c2ccccc2)cc1 | -17.2% (inactive)
COc1ccc(OCCOc2ccccc2[N+](=O)[O-])cc1 | -19.1% (inactive)
O=C(Nc1nncs1)c1cccc(S(=O)(=O)N2CCc3ccccc32)c1 | -12.7% (inactive)
CCS(=O)(=O)c1ccc2c(c1)N(S(C)(=O)=O)CC(C(=O)NCc1ccccc1OC)O2 (stereo unspecified) | 10.4% (inactive)
O=C(CP(=O)(c1ccccc1)c1ccccc1)Nc1cccc(CP(=O)(c2ccccc2)c2ccccc2)c1 | 7.2% (inactive)
O=C(COc1ccc(Cl)cc1)Nc1ncc([N+](=O)[O-])s1 | 73.5% (active)
COc1ccc(OC)c2c1sc(=NC(=O)c1cccc(N3C(=O)CCC3=O)c1)n2C | -1.9% (inactive)
Cc1ccc(C)c(Sc2ccc(NC(=O)CCl)cc2)c1 | 19.3% (inactive)
COC(=O)C1(c2ccccc2)NC(c2cccs2)C2C(=O)N(C)C(=O)C21 (stereo unspecified) | -15.5% (inactive)
O=C(NNC1=C(C(=O)C(F)(F)F)CCC1)c1cccc(Cl)c1 | 83% (active)
O=C(CN1CC(c2ccccc2)CC1=O)Nc1ccc2c(c1)OCO2 (stereo unspecified) | -14% (inactive)
Cc1ccccc1NC(=O)C1CCC(=O)N1 (stereo unspecified) | 96.7% (active)
Cc1ccccc1N1CCN(C(=O)c2ccccc2NC(=O)C2CC=CCC2C(=O)O)CC1 (stereo unspecified) | -15.8% (inactive)
Brc1ccc(N=Nc2ccc3ccccc3n2)cc1 | 43.4% (active)

From PubChem BioAssay AID1578 (Sanford-Burnham Center for Chemical Genomics, 2009)
